Bioassay records from PubChem.
Tau fibril ThT: inhibitors of human tau fibril formation, thioflavin T binding; AID 1460; P10636; Potency, µM (top dose mostly 57.4 µM), for the others: top-dose activity, negative = inhibition, most hits filed as inhibitors; 270,000 tested, 2.1% active; recombinant tau K18 P301L, heparin-induced fibrillization, ThT fluorescence; also: nearly all actives have a fitted effect of over 55% in size
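Using a mix of unlabeled (15 uM) and Alexa 594-labeled (0.24 uM) tau K18 P301L, heparin-triggered fibrillization over 6 hr at 37 C was scored by ThT fluorescence.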
TexasRed fluor: alters Texas Red total fluorescence, flagging assay interference. TRb/SRC2 Texas Red total fluorescence interference. Potency, µM (titrated, usually from 106 µM), without a hit: at the top dose fluorescence change, negative = quenching. 280,000 tested, 0.29% active. AID 1479; active = well fitted curve in either direction with a large enough effect; inconclusive = small, poorly fitted or top-dose-only effect
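Human TRβ ligand-binding domain (0.6 uM) and Texas Red SRC2 peptide (20 nM) in Tris buffer with 1 uM T3 and 5% DMSO were incubated with pinned compound for 5 hr at ambient temperature. Total fluorescence was computed as S + 2P (555/632 nm).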
TRb SRC2 PPI: disrupts binding of human TR beta to SRC2; TRbeta-SRC2 peptide binding, fluorescence polarization; receptor liganded with 1 µM T3; 280,000 tested, 0.065% active; Potency, µM (titrated, usually from 106 µM), for the others: at the top dose activity change, negative = inhibition, hits mostly inhibitors;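 also: plate controls were bound peptide for no effect and peptide without receptor for full effect; nearly all actives have a fitted effect of over 50% in size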
Target sequence (P10828 whole entry, looked up): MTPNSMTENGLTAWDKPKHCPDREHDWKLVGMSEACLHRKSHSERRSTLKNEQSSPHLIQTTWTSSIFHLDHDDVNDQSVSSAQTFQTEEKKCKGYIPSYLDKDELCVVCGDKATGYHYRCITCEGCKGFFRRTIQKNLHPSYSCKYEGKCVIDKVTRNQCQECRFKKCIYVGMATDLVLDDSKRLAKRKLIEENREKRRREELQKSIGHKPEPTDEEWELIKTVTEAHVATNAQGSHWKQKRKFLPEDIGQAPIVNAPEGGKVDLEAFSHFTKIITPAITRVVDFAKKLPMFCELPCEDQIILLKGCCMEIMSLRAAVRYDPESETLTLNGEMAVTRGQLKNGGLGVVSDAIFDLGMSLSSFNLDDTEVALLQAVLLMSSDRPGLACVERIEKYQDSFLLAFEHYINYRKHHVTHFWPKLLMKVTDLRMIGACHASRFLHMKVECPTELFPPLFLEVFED
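Quantitative HTS by FP: 0.6 uM TRb LBD, 20 nM labeled SRC2 20-mer, 1 uM T3, 5% DMSO; 5 hr ambient incubation; % activity per concentration and potencies from concentration series.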
Tau fluor counter: counter-screen for tau fibril formation inhibitors; tau K18 P301L Alexa594 fluorescence, heparin fibrillization; 280,000 tested, 0.93% active; Potency, µM (series often up to 57.7 µM), inactives show at the highest dose activity change, negative = decrease; AID 1463; also: nearly all actives have a fitted effect of over 55% in size
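Human tau K18 P301L (15 uM unlabeled, 0.24 uM Alexa 594-labeled) in 100 mM sodium acetate pH 7 with 20 uM heparin, 6 hr at 37 C. ThT 30 uM added, 1 hr ambient; Alexa 594 FP and total fluorescence read at 555/632 nm.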
Tau fibril FP: blocks human tau fibril formation measured by polarization; K18 P301L tau heparin fibrillization, Alexa594 FP, 6 h; Potency, µM (series often up to 57.7 µM), for the others: at the highest dose activity, negative = inhibition, actives largely listed as inhibitors; 280,000 tested, 0.39% active; AID 1468; also: nearly all actives have a fitted effect of over 55% in size
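Recombinant K18 P301L […], labeled with Alexa 594 at 0.24 uM over 15 uM unlabeled; heparin inducer 20 uM final; 37 C, 6 hr; FP endpoint.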
* = called active by the depositor; u = inconclusive; x = no result shown; [ ] = another dose, or the depositor's remark. Sampled rows, rich in hits. Any-hit rate of the full collection: about 3.1%. Unless noted, calls follow the shape of the dose curve; as a rule, active = well fitted curve in the direction sought with a large enough effect; inconclusive = small, poorly fitted or top-dose-only effect, or another doubt; inactive = no such curve, though single readings can be large; an effect the other way counts as inactive or inconclusive. Unless noted, % is scaled to controls: 0 for no effect and ±100 for the full control effect; potency is read from the fitted curve at half-maximal effect.

SMILES	Tau fibril ThT	TexasRed fluor	TRb SRC2 PPI	Tau fluor counter	Tau fibril FP
CCOC(=O)c1c(-c2ccc(C)cc2)csc1NC(=O)c1cc(=O)c2ccc(C)cc2o1	-11.4%	35.5µM*[quencher]	-9.7%	-19.7%	-2.8%
Cc1ccc(C(=O)Nc2ccc3nc(N4CCCCC4)cc(C)c3c2)cc1F	10.8%	0.8%	2.1%	3.6%	0.6%
CCOC(=O)C1=CN(c2cccc(F)c2)C=C(C(=O)OCC)C1c1cc(OC)c(O)c([N+](=O)[O-])c1	12.6µM*	2.4%	-11.0%	u	9.2%
CC1=Nc2ccccc2/C1=C/c1sc(=S)n(-c2cccc(C(=O)O)c2)c1O	3.55µM*	-7.2%	0.2%	u	11.7%
O=C1CN(C(=O)c2cccc(Br)c2)C(c2ccccc2)c2cc(Cl)ccc2N1 (stereo unspecified)	u	-1.3%	6.2%	-22.2%	-4.6%
CC(=O)N1CCc2cc(CNC(=O)Nc3ccc(Br)c(C)c3)ccc21	-10.1%	-5.6%	0.9%	-12.1%	u
Cc1ccc(NC(=O)c2ccc(N3CCOCC3)c([N+](=O)[O-])c2)cc1S(=O)(=O)N1CCOCC1	u	-2.3%	2.7%	-29.1%	u
CCNC(=S)N=Nc1c(O)[nH]c2ccc([N+](=O)[O-])cc12	u	-5.0%	7.3%	-13.2%	5.9%
CN1C(=O)C(N=Nc2ccccc2C(=O)O)N(C)C1=S (stereo unspecified)	4.47µM*	-0.2%	-1.7%	1.2%	-6.4%
CC(C)c1ccc(S(=O)(=O)c2cnc(SCC(=O)Nc3cccc(C(F)(F)F)c3)nc2N)cc1	u	4.0%	14.6%	u	12.6µM*
CCSC1=NC2(CCCCC2)Nc2sc3c(c21)CCCC3	28.2µM*	-4.9%	2.6%	u	u
CCc1c2c(nc3ccc4c(c13)OCCO4)-c1nc3ccccc3c(=O)n1C2	x	-3.7%	7.7%	x	x
COc1ccc(CN=C(Nc2ccccc2)SC2CC(=O)NC2=O)cc1 (stereo unspecified)	10µM*	10.5%	2.6%	-63.0%	-4.4%[2.34 µM]
COc1ccccc1C(=O)Nc1ccc2nc(N3CCC(C)CC3)cc(C)c2c1	8.91µM*	-2.8%	9.3%	7.94µM*[quencher]	17.7%
O=C(Nc1ccc(F)cc1)C(=O)c1c(O)[nH]c2ccc([N+](=O)[O-])cc12	15.8µM*	-4.7%	-5.5%	-27.3%	2.0%
COc1cc(OC)c(NC(=O)CCS(=O)(=O)c2ccc3c(c2)oc(=O)n3C)cc1Cl	2.6%	-1.6%	2.1%	-4.5%	-0.3%
Cc1ccc(OCCSc2nc3ccc(NC(=O)c4cccs4)cc3s2)cc1	u	u	-5.6%	u	u
COc1ccccc1Nc1ccc([N+](=O)[O-])cc1N	14.1µM*	-0.8%	-8.8%	u	12.9%
COc1ccc(CCNC(=O)CCc2c(C)c3cc4c(C)coc4cc3oc2=O)cc1	u	0.9%	3.0%	-4.5%	-0.1%
Cc1cc(C(=O)NCc2cccs2)ccc1[N+](=O)[O-]	-9.5%	1.1%	-4.4%	-11.4%	-8.5%
Cc1c(C#N)c(O)n(C)c(=O)c1N=Nc1ccc(S(N)(=O)=O)cc1	3.98µM*	-2.8%	0.8%	-10.4%	0.6%
C=C(C)CC(C)(C)C	x	-10.3%	-4.2%	x	x
CCOc1ccc(NC(=O)N(C)CCc2c(C)nn(C)c2C)cc1	-11.2%	-0.8%	4.6%	-10.6%	8.0%
CC1CCN(C(c2ccc(N(C)C)cc2)c2nnnn2C(C)(C)C)CC1 (stereo unspecified)	10µM*	-0.5%	-4.5%	u	-4.3%
CC(C)(C)c1ccc(OCc2ccc(C(=O)N/N=C/c3ccc(O)c(O)c3)cc2)cc1	u	-0.9%	-6.1%	15.8µM*[quencher]	13.9%
O=S(=O)(Nc1ccc(Br)cc1)c1ccc2nc(-c3ccccc3)[nH]c2c1	15.6%	-1.2%	4.2%	u	15.8µM*
CCN1CCN(Cc2ccc(NC(=O)c3cc(NC(=O)c4ccc5n[nH]nc5c4)cc(OC)c3)cc2C(F)(F)F)CC1	11.2%	-1.8%	4.3%	-29.1%	u
O=C(Nc1cccc(S(=O)(=O)Nc2ccc(Cl)cc2)c1)c1cc2c(s1)CCCC2	5.8%	1.5%	7.9%	u	14.1µM*
CN(C)S(=O)(=O)c1cccc(-n2sc3ccccc3c2=O)c1	u	-3.6%	-5.5%	-22.1%	u
